Hit rate of the full screen: of about 320,000 compounds, about 22,000 (6.9%) were called active. Not shown: some 27% with an inconclusive outcome. Calls follow the shape of the dose curve; as a rule, active = well fitted inhibition curve with a large enough effect; inconclusive = small, poorly fitted or top-dose-only effect, or another doubt; inactive = no such curve, though single readings can be large or run the other way. Only a selection was taken, and actives are over-represented in it overall.
Assay: Primary qHTS for delayed death inhibitors of the malarial parasite plastid, 96 hour incubation
Settings: P. falciparum luciferase reporter growth; series mostly up to 28.7 µM; activity change, negative = inhibition: at the top concentration
Text: The goal of this screen is to discover new antimalarial compounds that act by inhibiting the development of the apicoplast in the malarial parasite Plasmodium falciparum. The biochemical processes that make this organelle essential for erythrocytic stage parasites are not well understood. However, antibiotics such as azithromycin and tetracycline, which target the apicoplast translational machinery, have a potent antimalarial effect.
We have developed a cell-based assay that measures parasite growth based on the expression of an integrated copy of a firefly luciferase reporter. To detect small molecules that cause this "delayed death" phenotype, erythrocytes infected with the luciferase-expressing parasites were incubated with compounds for either one or two generations, corresponding to 48 and 96 hours, respectively. Compounds that inhibit parasite growth in the second generation, but not the first, should be enriched in antimalarials that target the apicoplast. Growth inhibition is detected by a decrease in luciferase activity.
Assay Provider: David Fidock and Eric Ekland, Columbia University
Keywords: NIH Roadmap, MLPCN, MLI, MLSMR, qHTS, NCGC, qHTS, malaria, luciferase, viability
Four microliters of infected erythrocytes (2% hematocrit, 0.05% parasitemia final concentration) in culture medium were dispensed and the plates incubated for 96 hours at 37 C in 5% CO2. Two microliters of luciferase detection reagent was added and luminescence was detected by a ViewLux (PerkinElmer) reader.
% is scaled to controls: 0 for no effect and ±100 for the full control effect; potency is read from the fitted curve at half-maximal effect.

Row | Structure (SMILES) | activity change, negative = inhibition | Potency
1 | CN(CC(=O)Nc1cccc(F)c1)C(=O)CC1CCCC1 | 30.9% (inactive) | –
2 | COc1ccccc1NC(=O)CSc1nnc(Cn2nnc(-c3ccccc3)n2)n1-c1ccccc1 | – | 7.38 µM (active)
3 | COc1ccc(-c2noc(CNC(=O)C(C)Oc3ccccc3)n2)cc1 (centres undefined) | – | 13.1 µM (active)
4 | COc1ccc(-c2n[nH]c3c2CN(C(=O)c2ccc(F)cc2)CC3)cc1 | 52% (inactive) | –
5 | O=C(CSc1nc2[nH]c(=O)[nH]c(=O)c2s1)Nc1cccc(F)c1 | 1.82% (inactive) | –
6 | CC(=O)c1c(C)[nH]c(=S)c(C#N)c1-c1ccc(F)cc1 | 24.5% (inactive) | –
7 | O=[N+]([O-])c1ccccc1/C=C/CN1CCCC(CO)C1 (centres undefined) | 93.6% (inactive) | –
8 | CCOC(=O)CSc1nc2c(c(=O)n(Cc3ccccc3Cl)c(=O)n2C)n1C | 12.3% (inactive) | –
9 | Cc1nn(Cc2ccccc2)c(C)c1C(=O)NCCCN1CCCC1=O | 7.34% (inactive) | –
10 | COc1ccccc1CCNC(=O)c1c(C)nn(CC(C)C)c1Cl | 2.72% (inactive) | –
11 | CCOC(=O)c1c(NC(=S)NC)sc2c1CCCC2 | – | 8.28 µM (active)
12 | O=C(Nc1cccc(-c2cscn2)c1)C1CCN(Cc2ccsc2)CC1 | -16.1% (inactive) | –
13 | C#CCOc1ccc(/C=C2/C(=O)ON=C2C)cc1OCC | -7.81% (inactive) | –
14 | O=C(O)CC(c1ccccc1F)N1Cc2ccccc2C1=O (centres undefined) | 18.9% (inactive) | –
15 | CC(=O)N1c2ccc(S(=O)(=O)N3CCC(C(=O)NC4CCCCC4C)CC3)cc2CC1C (centres undefined) | -7.95% (inactive) | –
16 | CN(CC(=O)NCc1ccc2c(c1)OCO2)CC(=O)Nc1ccc(F)c(F)c1F | -27.8% (inactive) | –
17 | Cc1ccc(OCCOCCOc2ccc(Br)cc2/C=N\NC(=O)c2ccncc2)cc1 | – | 5.22 µM (active)
18 | COc1ccc(CNC(=O)CN(C(=O)c2csnn2)c2cnc3ccccc3c2)cc1 | -6.61% (inactive) | –
19 | O=C(NCc1ccccc1Cl)C1CCN(S(=O)(=O)c2cccc3nonc23)CC1 | -7.24% (inactive) | –
20 | Cc1ccc(CSc2ccc(S(=O)(=O)N3CCCCC3)cn2)cc1 | 17.7% (inactive) | –
21 | CCCCCC(O)(CCN1CCCCC1)c1ccccc1 (centres undefined) | 7.41% (inactive) | –
22 | COc1ccc([C@@H]2[C@@H]3C(=O)N(C(C)(C)C)C(=O)[C@@H]3[C@]3(Cc4ccccc4)C(=O)N(c4cccc(Br)c4)C(=O)N23)cc1 | – | 1.65 µM (active)
23 | Fc1ccccc1N=C1Nc2cccc3cccc1c23 | 5.56% (inactive) | –
24 | O=C(NCCN1CCOCC1)/C(=C/c1ccc(F)cc1)NC(=O)c1ccccc1 | 4.97% (inactive) | –
25 | CCCCn1c(N)c(N(CCC(C)C)C(=O)CC2OC(=O)c3ccccc32)c(=O)[nH]c1=O (centres undefined) | – | 4.65 µM (active)

Row | Structure (SMILES) | activity change, negative = inhibition | Potency
26 | CCOC(=O)Cn1c(CN(Cc2ccccc2)Cc2ccccc2)nc2c1c(=O)[nH]c(=O)n2C | – | 3.29 µM (active)
27 | CCN(CC)S(=O)(=O)c1ccc(OC)c(NC(=O)CCc2c(C)noc2C)c1 | -28% (inactive) | –
28 | Cc1nn(-c2ccccc2)c(C)c1NC(=O)COC(=O)c1cc(Cl)ccc1O | 13.2% (inactive) | –
29 | CC(C)(C)OC(=O)NC(Cc1ccccc1)C(=O)NC(CSC1CCCCO1)C(=O)NN (centres undefined) | -13.4% (inactive) | –
30 | O=c1cc(N2CCCCC2)c(-c2ccccc2)nn1Cc1cccc(F)c1 | – | 11.7 µM (active)
31 | O=C(NC(=O)c1ccccc1)Nc1ccccc1O | 37.6% (inactive) | –
32 | O=C(CN1CCN(Cc2ccccc2)CC1)NC(c1ccccc1)c1ccccc1 | – | 14.7 µM (active)
33 | Cc1ccc(CCNC(=O)c2ccc3nc4ccccc4c(=O)n3c2)cc1 | 29.7% (inactive) | –
34 | O=C(NCC1CCN(Cc2ccccc2Cl)CC1)Nc1cccc(Cl)c1 | – | 1.65 µM (active)
35 | CC(C)Oc1ccc(/C=N/NC(=O)c2nnn(-c3nonc3N)c2CN(C)C2CCCCC2)cc1 | 38.5% (inactive) | –
36 | Cc1cc(C)cc(OCC(=O)Nc2ccc(S(=O)(=O)Nc3ccccn3)cc2)c1 | – | 1.65 µM (active)
37 | CCOc1ccc(S(=O)(=O)N2CCN=C2Cc2ccccc2)cc1C | 22.5% (inactive) | –
38 | O=C(Nc1cccc2c1N(C(=O)c1ccco1)CCC2)c1ccco1 | 17.6% (inactive) | –
39 | O=C(O)c1cc(S(=O)(=O)N(Cc2ccccc2)c2cccc(C(F)(F)F)c2)ccc1Cl | -25.6% (inactive) | –
40 | CN(C)c1ccc(S(=O)(=O)NCC(=O)NCC2CCCCC2)cc1[N+](=O)[O-] | 2.12% (inactive) | –
41 | CCN(CC(=O)NCc1cccs1)C(=O)/C=C/c1ccc(C)cc1 | -23.7% (inactive) | –
42 | COc1ccc(N2C(=O)c3ccccc3NC2c2ccc(OC)c(CN3CCOCC3)c2)cc1 (centres undefined) | 316% (inactive) | –
43 | Cc1ccccc1NC(=O)C1CCN(C(=O)NC2CCCCC2)CC1 | 14.1% (inactive) | –
44 | Cc1cc2ccccc2n1CCC(=O)O | 29% (inactive) | –
45 | O=C(CSc1nnc(-c2ccccc2)o1)N1CCOCC1 | 16.5% (inactive) | –
46 | N/C(=N\S(=O)(=O)c1ccc(Cl)cc1)N1CCOCC1 | -3.64% (inactive) | –
47 | O=C(N/N=C/c1cccnc1)c1ccc(NC(=O)c2ccc(F)cc2)cc1 | 9.05% (inactive) | –
48 | CC(C)c1ccc(C(=O)OC2CCOC2=O)cc1 (centres undefined) | 0% (inactive) | –
49 | O=C(O)C(NS(=O)(=O)c1cccc2nsnc12)c1ccccc1 (centres undefined) | 19.4% (inactive) | –
50 | Cc1noc(C)c1COc1ccc(C(=O)NCCOc2ccccc2)cc1 | 34.1% (inactive) | –

Row | Structure (SMILES) | activity change, negative = inhibition | Potency
51 | O=C(/C=C/c1ccc2c(c1)OCO2)NCc1ccc(F)cc1 | 255% (inactive) | –
52 | CC(=O)N1c2ccc(S(=O)(=O)N3CCCC(C(=O)Nc4cccc(Cl)c4)C3)cc2CC1C (centres undefined) | -15.3% (inactive) | –
53 | CN(c1ccccc1)S(=O)(=O)c1cccc(C(=O)NNC(=O)c2ccncc2)c1 | 36% (inactive) | –
54 | CC(C)[C@H](NC(=O)N1CCn2c1nc1ccccc12)C(=O)NCc1ccc2c(c1)OCO2 | 1.93% (inactive) | –
55 | O=C(O)CCn1c(Cc2ccccc2)nc2ccccc21 | -16.9% (inactive) | –
56 | C=CCNC(=S)N1CCc2[nH]c3ccccc3c2C1 | 4.36% (inactive) | –
57 | C=C1c2c(Cl)ccc(O)c2C(O)=C2C(=O)[C@]3(O)C(O)=C(C(N)=O)C(=O)[C@@H](N(C)C)[C@@H]3[C@@H](O)C12 (some centres undefined) | – | 0.738 µM (active)
58 | Cc1onc(-c2ccccc2)c1C(=O)N1CCN(S(=O)(=O)c2ccccc2C(F)(F)F)CC1 | 3.53% (inactive) | –
59 | O=C(CCCN1C(=O)C2C3C=CC(C3)C2C1=O)N1CCN(c2ccccc2)CC1 (centres undefined) | -1.15% (inactive) | –
60 | O=C(O)c1ccc(/C=C2\SC(=S)N(NC(=O)c3ccc(Br)cc3)C2=O)cc1 | 8.46% (inactive) | –
61 | O=C(COc1cccc2c1CCNC2=O)NC1CCCCC1 | -3.31% (inactive) | –
62 | COc1ccc(NC(=O)C2CCCN(S(=O)(=O)c3cccc4cccnc34)C2)cc1 (centres undefined) | 63.6% (inactive) | –
63 | CCN1N=C(c2ccccc2)CCC1=O | 49.6% (inactive) | –
64 | O=C(c1cc(COc2cccc(C(F)(F)F)c2)on1)N1CCSCC1 | -9.38% (inactive) | –
65 | Cn1c(CCN2CCCC2)nc2cc(NS(=O)(=O)c3ccccc3)ccc21 | -19.7% (inactive) | –
66 | Cc1n[nH]c(=O)c2c(NC(=O)COC(=O)c3ncc(Cl)c(Cl)c3Cl)oc(C)c12 | 22% (inactive) | –
67 | COc1ccccc1NC1=NC(c2ccc(Cl)cc2)N=C(N)N1 (centres undefined) | – | 0.928 µM (active)
68 | C=CCN(C(=O)Cn1ncc2c1-c1cc(C)ccc1OC2)c1ccccc1 | – | 9.28 µM (active)
69 | COCc1cc(C)n(CC(=O)NCC2CCCO2)c(=O)c1C#N (centres undefined) | -2.85% (inactive) | –
70 | Cc1ccnc(NS(=O)(=O)c2ccc(NC(=O)c3ccc(S(=O)(=O)N4CCOCC4)cc3)cc2)n1 | -31.3% (inactive) | –
71 | COc1cccc(-c2nc(CS(=O)(=O)CC(=O)NCCc3ccc(OC)c(OC)c3)c(C)o2)c1 | 20.7% (inactive) | –
72 | O=C(Nc1ccccc1C(=O)NCCCn1ccnc1)c1ccc(Cl)cc1Cl | -16.7% (inactive) | –
73 | COc1cc(OC)c(S(=O)(=O)Nc2ccccc2C(=O)O)cc1S(=O)(=O)Nc1ccccc1C(=O)O | -13.4% (inactive) | –
74 | O=C(N/N=C\c1cc2c(cc1Cl)OCO2)c1ccc(Br)s1 | 19% (inactive) | –

Source: PubChem BioAssay AID504834 (National Center for Advancing Translational Sciences (NCATS), 2011)
